Assay results reported in PubChem BioAssay AID1745846 (National Center for Advancing Translational Sciences (NCATS), 2022).
Out of some 1,400 compounds screened, about 30 (2%) were called active. Inconclusive results (about 15%) are left out. Calls follow the shape of the dose curve; as a rule, active = well fitted inhibition curve with a large enough effect; inconclusive = small, poorly fitted or top-dose-only effect; inactive = flat fitted curve, though single readings scatter. The entries come from a sample that favours actives as a whole. A call without a number means that no potency is given here.

Assay: Firefly Luciferase Counterscreen for Inhibitors of ATXN expression
Details: luminescence; series mostly up to 57.5 µM
How it was run: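 Recombinant firefly luciferase at 10 nM final in 50 mM Tris pH 7.5, 10 mM MgCl2, 0.05% BSA, 0.01% Tween20 with substrate; compounds up to 57 uM final, 10 min room temperature, end-point luminescence. Buffer-only wells define 100% inhibition.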
Potency is read from the fitted curve at half-maximal effect.

Compound	Potency
CCN1CCN(C(c2ccc(C(F)(F)F)cc2)c2ccc3cccnc3c2O)CC1 (stereo not drawn)	inactive
Cc1cc(C(=O)N/N=C/c2cc(Br)cc(Br)c2OC(=O)c2cccc(F)c2)n[nH]1	inactive
CN1CCCC1CCOC(C)(c1ccccc1)c1ccc(Cl)cc1 (stereo not drawn)	inactive
CN1CCN(c2ccc(-c3cc(NC=O)c4ncc(-c5ccc(F)c(Cl)c5)n4c3)cc2)CC1	15.8 µM (active)
Cc1cccc(NC(=O)c2cc(-c3ccccn3)nc3ccccc23)c1C	inactive
O=C(Nc1nc(-c2ccccc2)cs1)c1ccccc1NS(=O)(=O)c1ccc(F)cc1	28.2 µM (active)
COC(=O)Cc1ccc(NC(=S)N2CCN(c3cc(Cl)ccc3C)CC2)cc1	inactive
Cn1c2ccccc2c(=O)c2c(=O)n(C3CCCCC3)c(-c3cccs3)nc21	inactive
CCOC(=O)c1c(C)sc2c1N(C(=O)CN(CC)CC)c1cc(Cl)ccc1S2	inactive
N#Cc1nc(Cc2cccc3ccccc23)oc1NCc1ccc(F)cc1	inactive
CC(C)CC(N)c1csc(Nc2ccc(C(=O)N(C)Cc3ccccc3)cn2)n1 (stereo not drawn)	inactive
CC(=O)Oc1ccc(C23c4ccccc4C2(OC(C)=O)c2cc(OC(C)=O)ccc23)cc1 (stereo not drawn)	inactive
COC(=O)c1c(NC(=O)c2ccc([N+](=O)[O-])o2)sc2c1CCN(C(C)C)C2	inactive
COc1ccccc1/C=C/CN1CCCC(CO)(Cc2cccc(Cl)c2)C1 (stereo not drawn)	inactive
COc1cc(OC)cc(-c2cc3nc(C)c(CCC(=O)O)c(C)n3n2)c1	12.6 µM (active)
Cc1nc2ccccc2c(=O)n1/N=C/c1c(O)ccc2oc3c(c12)CCCC3	inactive
O=C(CCCOc1ccc(Cl)cc1Cl)N/N=C/c1ccccc1O	inactive
COc1ccc(C(=O)c2sc(Nc3ccccc3)nc2N)cc1OC	inactive
Cc1ccc(N=Nc2ccc(O)c3ncccc23)cc1	inactive

Compound	Potency
CC(C)[C@H](NC(=O)c1ccc(C(C)(C)C)cc1)C(=O)N1CCN(Cc2ccc3c(c2)OCO3)CC1	inactive
COc1ccc(/C=C2\CN(Cc3ccccc3)C/C(=C\c3ccc(OC)c(O)c3)C2=O)cc1O	inactive
COc1ccc(CC(N)c2csc(NC(=O)c3cccc(OC(F)(F)F)c3)n2)cc1 (stereo not drawn)	inactive
O=C(Nc1nc(-c2ccccn2)cs1)c1ccccc1-n1cnnn1	inactive
Cc1cc(C(=O)N/N=C/c2c(CO)cnc(C)c2O)c2ccccc2n1	inactive
Cc1ccc(C(C)C)c(OCc2ccc(C(=O)N/N=C/c3ccc(O)cc3O)cc2)c1	inactive
N=c1n(CCN2CCCCC2)c2ccccc2n1CC(O)c1ccc(Cl)c(Cl)c1 (stereo not drawn)	inactive
COc1cccc(/C=N/NC(=O)Cn2nc(C)c([N+](=O)[O-])c2C)c1O	inactive
CN(C)CCCN(C(=O)c1ccc(S(=O)(=O)N(C)Cc2ccccc2)cc1)c1nc2cc3c(cc2s1)OCO3	inactive
Oc1c(C(Nc2cccc(C(F)(F)F)c2)c2ccncc2)ccc2cccnc12 (stereo not drawn)	inactive
CCOc1ccc(-n2c(-c3ccccc3)c[n+]3c2CCCCC3)cc1	inactive
CCCCOc1ccc(C(=O)NNC(=S)NC(=O)CC)cc1	inactive
COc1ccc(-c2oc3c(OC)c(OC)c(OC)c(O)c3c(=O)c2OC)cc1OC	inactive
COc1ccc(Nc2c3ccccc3nc3ccccc23)cc1	inactive
COc1ccccc1-c1cc2nc(-c3ccccc3)cc(N3CCN(C(=O)c4ccco4)CC3)n2n1	inactive
C(=N\Nc1ccc2nncn2n1)/c1ccccn1	inactive
O=C(CN1CCCC1)N/N=C/c1c(O)ccc2ccccc12	inactive
Cc1cc(N/N=C/c2ccccc2[N+](=O)[O-])nc(-n2nc(C)cc2C)n1	inactive
Cc1nc2ccccc2c(=O)n1/N=C/c1cc(Br)ccc1O	inactive
